This passage reports AC50 and outcome results from PubChem BioAssay (EPA / NIEHS).

Where “and” joins values, the source holds several entries; their conditions need not be identical. Equal entries are not always repeated. Calls of active or inactive are those of the source. The calls were made as follows: active = hit-call score of the fitted dose curve at least 0.9, where 1 is the maximum; inconclusive = response in the unintended direction; inactive = score below 0.9.

In general, AC50 refers to the midpoint of the concentration-response curve, whichever way the signal moves.

The subject of the assay is rat CYP2B1, gene 24300. Nature of the assay: NVS_ADME_rCYP2B1: NovaScreen (NVS) CYP450-related Enzyme Activity (ADME) Assay for rat CYP2B1 (AID 2283117). How it is done: NVS_ADME_rCYP2B1 is a biochemical, single-readout assay that uses extracted gene-proteins in a cell-free assay. Measurements were taken 0.75 hour after chemical dosing in a 96-well plate.NVS_ADME_rCYP2B1 is one of one assay component(s) measured or calculated from the NVS_ADME_rCYP2B1 assay. It is designed to make measurements of enzyme activity, a form of enzyme reporter, as detected with fluorescence intensity signals by Fluorescence technology.Data from the assay component NVS_ADME_rCYP2B1 was analyzed into 1 assay endpoint. This assay endpoint, NVS_ADME_rCYP2B1, was analyzed in the positive analysis fitting direction relative to Acetonitrile as the negative control and baseline of activity. Using a type of enzyme reporter, loss-of-signal activity can be used to understand changes in the enzymatic activity as they relate to the gene Cyp2b1. Furthermore, this assay endpoint can be referred to as a primary readout, because this assay has produced multiple assay endpoints where this one serves a enzymatic activity function. To generalize the intended target to other relatable targets, this assay endpoint is annotated to the cyp intended target family, where the subfamily is xenobiotic metabolism.
Binding assays used specific radioligands (tritiated, iodinated) with non-radioactive competitive displacement ligands in agonist or antagonist protocols (as indicated) and various reference compounds and inhibitors to titrate specific binding to receptors and transporters. Most enzyme assays (CYPs, kinases, phosphatases, proteases, HDACs) used recombinant protein and specific substrates (fluorescence mostly, some colorimetric and radioactive) and inhibitors, followed by a biochemical separation of substrate and product. All assays for the biochemical HTS were initially run in duplicate at a single concentration (10 uM for CYP450 assays and 25 uM for all others). Assay-chemical combinations meeting a pre-defined threshold (e.g., 30% inhibition and other criteria defined below) were then run in singleton concentration-response format with maximum concentration of 20 uM for CYPs and 50 uM for all others. Each assay was run with positive and negative controls, and concurrent controls on every plate. The follow-up (secondary) screen tested active chemical-pairs in concentration series, as well as a few additional assays not tested in the primary screen, some selected negative inactives, and several cases re-run in the concentration series for confirmatory purposes.
As for `CC(C)(C)C(=O)C(Oc1ccc(Cl)cc1)n1cncn1` (stereo unspecified), the concentration at half-maximal activity (AC50) is 549 nM (active) and 1.69 µM (active).

For the molecule `CCCCC(O)(Cn1cncn1)c1ccc(Cl)cc1Cl` (stereo unspecified), the AC50 is 0.0547 µM (active).

As for `CCCCC(C#N)(Cn1cncn1)c1ccc(Cl)cc1` (stereo unspecified), the half-maximal activity concentration (AC50) was 1.64 µM (active).

Regarding `COP(=S)(OC)SCn1nnc2ccccc2c1=O`, the AC50 is 3.35 µM (active).

Take `N#Cc1c(Cl)cccc1Cl`: the call was inactive.

For `CC1(C)CCC(=Cc2ccc(Cl)cc2)C1(O)Cn1cncn1` (stereo unspecified), the AC50 was 1.84 µM (active).

For `CC(C)C1(C)N=C(c2ncccc2C(=O)O)NC1=O` (stereo unspecified), the molecule was called inactive.

Regarding `CCNC(=O)NC(=O)C(C#N)=NOC`, the molecule was classed as inactive.

Regarding `CCNP(=S)(OC)O/C(C)=C/C(=O)OC(C)C` (stereo unspecified), the half-maximal activity concentration (AC50) is 1.45 µM (active).

Take `COP(=S)(OC)Oc1ccc([N+](=O)[O-])c(C)c1`: the half-maximal activity concentration (AC50) is 1.17 µM (active).

In the case of `CCCN(CC)CC1COC2(CCC(C(C)(C)C)CC2)O1` (stereo unspecified), the result was inactive.
